What all share (details): 10 µM; exposure time 6 h
Assay [1] relates to Danio rerio larvae (5 dpf). Nature of the assay: difference in excitability vs DMSO (percentage points); higher = more excitable than DMSO. Put shortly:
(§1)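 Wild-type zebrafish larvae at 5 dpf were kept in 96-well plates and exposed for 6 h to 100 µL egg water holding library compound at a final concentration of 10 µM. From 3 h into exposure, the plates were held at 28.5 ℃ and photographed every 6 s through a 3-h programme of moving lines and 100 ms, 400Hz tones. Each behaviour was scored by Z-LaP Tracker, a DeepLabCut model, and averaged over 48 larvae per compound. Every value gives the compound mean minus the vehicle control mean, in percentage points.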

The subject of assay [2] is Danio rerio larvae (5 dpf). As to the kind of experiment: difference in startle response vs DMSO (percentage points); higher = stronger startle than DMSO. Put shortly:
as §1

The test system of assay [3] is Danio rerio larvae (5 dpf). Nature of the assay: difference in activity during first hour vs DMSO (percentage points); higher = more activity than DMSO. The essentials:
as §1

The test system of assay [4] is Danio rerio larvae (5 dpf). As to the kind of experiment: difference in habituation to acoustic stimuli vs DMSO (percentage points); higher = more habituation than DMSO. The essentials: as §1
The test system of assay [5] is Danio rerio larvae (5 dpf). Nature of the assay: difference in combined optomotor response to red, green and blue moving lines vs DMSO (percentage points); higher = stronger optomotor response than DMSO. The essentials: as §1

Structures can show the parent of a compound that is named as a salt.

This note sets out measurements from the supplement of paper PMC10515830.

Take `NC[C@H]1O[C@H](O[C@H]2[C@H](O)[C@@H](O[C@H]3O[C@H](CO)[C@@H](O)[C@H](N)[C@H]3O)[C@H](N)C[C@@H]2N)[C@H](N)C[C@@H]1O` [Tobramycin]: the difference in excitability in assay [1] stood at 25.5. Further, the “difference in startle response” value in assay [2] is -1.65. Besides, the “difference in activity during first hour” value in assay [3] is -2.18. Also, the “difference in habituation to acoustic stimuli” value (“difference in habituation” for short) in assay [4] was 4.43. Also, the difference in assay [5] is -2.09.

For `CC(C)(CO)c1cc2cc(NC(=O)C3(c4ccc5c(c4)OC(F)(F)O5)CC3)c(F)cc2n1C[C@@H](O)CO`, the difference in excitability in assay [1] stood at 16.7. Also, the “difference in startle response” value in assay [2] stood at 3.44. In assay [3], the “difference in activity during first hour” value stood at 15.2. In addition, the “difference in habituation” value in assay [4] turned out to be 6.02. The difference in assay [5] is 6.53.

For `Nc1[nH]c(=O)ncc1F` [5-Fluorocytosine], in assay [1], the difference in excitability came out at 0.317. In addition, the “difference in startle response” value in assay [2] stood at 1.12. For the same compound, the “difference in activity during first hour” value in assay [3] is -10.7. Also, in assay [4], the “difference in habituation” value is -2.78. Further, the difference in assay [5] stood at 2.67.

Consider `C[C@@H](Oc1cc(-c2cnn(C3CCNCC3)c2)cnc1N)c1c(Cl)ccc(F)c1Cl` [(R)-Crizotinib], for which the difference in excitability in assay [1] was determined as 11.1. In addition, the “difference in startle response” value in assay [2] was -4.49. In addition, the “difference in activity during first hour” value in assay [3] was -3.18. Further, the “difference in habituation” value in assay [4] stood at 0.409. For the same compound, in assay [5], the difference is -0.753.

Take `CCCCc1ncc(/C=C(\Cc2cccs2)C(=O)O)n1Cc1ccc(C(=O)O)cc1` [Eprosartan (mesylate)]: the difference in excitability in assay [1] came out at 7.16. The “difference in startle response” value in assay [2] was -7.77. Also, the “difference in activity during first hour” value in assay [3] is -8.19. Besides, the “difference in habituation” value in assay [4] is -4.96. For the same compound, in assay [5], the difference was found to be 5.89.

In assay [1], `CN(C)c1cc(NC(=O)CNC(C)(C)C)c(O)c2c1C[C@H]1C[C@H]3[C@H](N(C)C)C(O)=C(C(N)=O)C(=O)[C@@]3(O)C(O)=C1C2=O` [Tigecycline] registered a difference in excitability of 18.8. Besides, the “difference in startle response” value in assay [2] is 1.45. Moreover, the “difference in activity during first hour” value in assay [3] was -22.5. In assay [4], the “difference in habituation” value is -5.95. In addition, the difference in assay [5] is -3.12.

In turn, `Cc1cnc(C(=O)NCCc2ccc(S(=O)(=O)NC(=O)NC3CCCCC3)cc2)cn1` [Glipizide] showed a difference in excitability in assay [1] of 0.585. In addition, the “difference in startle response” value in assay [2] worked out at 1.17. Further, the “difference in activity during first hour” value in assay [3] was -9.11. The “difference in habituation” value in assay [4] turned out to be 5.88. In assay [5], the difference was 8.81.

`OC[C@H]1O[C@@H](O[C@@H]2[C@@H](CO)OC(O)(CO)[C@H]2O)[C@H](O)[C@@H](O)[C@H]1O` (mixture of isomers) [Lactulose] came in with a difference in excitability in assay [1] of 2.43. In addition, the “difference in startle response” value in assay [2] is -1.72. Further, in assay [3], the “difference in activity during first hour” value was -2.1. Further, in assay [4], the “difference in habituation” value was -4.39. Besides, the difference in assay [5] was -4.94.

In assay [1], `c1cnc2cc3c(cc2n1)[C@@H]1CNC[C@H]3C1` [Varenicline (tartrate)] showed a difference in excitability of 0.228. Besides, the “difference in startle response” value in assay [2] amounted to 1.55. Also, in assay [3], the “difference in activity during first hour” value is 3.08. Besides, the “difference in habituation” value in assay [4] amounted to 5.66. For the same compound, in assay [5], the difference was -2.67.

Turning to `O=C(O)C(=O)O.[NH-][C@@H]1CCCC[C@H]1[NH-].[Pt+2]` [Oxaliplatin], the difference in excitability in assay [1] is -8.81. For the same compound, in assay [2], the “difference in startle response” value is 2.6. Besides, in assay [3], the “difference in activity during first hour” value is -6.68. Moreover, the “difference in habituation” value in assay [4] is 11.3. Also, the difference in assay [5] is 1.69.

`COc1ccc(-n2nc(C(N)=O)c3c2C(=O)N(c2ccc(N4CCCCC4=O)cc2)CC3)cc1` [Apixaban] came in with a difference in excitability in assay [1] of -0.692. Also, the “difference in startle response” value in assay [2] was -6.58. Also, the “difference in activity during first hour” value in assay [3] stood at 1.99. The “difference in habituation” value in assay [4] was 4.29. In addition, the difference in assay [5] was found to be 10.4.

In assay [1], `COc1cc(C(=O)NS(=O)(=O)c2ccccc2C)ccc1Cc1cn(C)c2ccc(NC(=O)OC3CCCC3)cc12` [Zafirlukast] gave a difference in excitability of 3.02. Further, the “difference in startle response” value in assay [2] was -0.95. Moreover, in assay [3], the “difference in activity during first hour” value was 17.6. In addition, in assay [4], the “difference in habituation” value is 4.84. Also, in assay [5], the difference was -0.091.

Turning to `CC[C@H](C)C[C@H](C)CCCCCCCCC(=O)N[C@H]1C[C@@H](O)[C@@H](NCCN)NC(=O)[C@@H]2[C@@H](O)CCN2C(=O)[C@H]([C@H](O)CCN)NC(=O)[C@H]([C@H](O)[C@@H](O)c2ccc(O)cc2)NC(=O)[C@@H]2C[C@@H](O)CN2C(=O)[C@H]([C@@H](C)O)NC1=O` [Caspofungin (acetate)], the difference in excitability in assay [1] was 12.4. For the same compound, the “difference in startle response” value in assay [2] is -1.41. In addition, in assay [3], the “difference in activity during first hour” value was -14. In addition, the “difference in habituation” value in assay [4] was -0.0911. For the same compound, the difference in assay [5] was -8.06.

The compound `CC[C@@H]([C@H](C)O)n1ncn(-c2ccc(N3CCN(c4ccc(OC[C@@H]5CO[C@@](Cn6cncn6)(c6ccc(F)cc6F)C5)cc4)CC3)cc2)c1=O` [Posaconazole] displayed a difference in excitability in assay [1] of 9.26. The “difference in startle response” value in assay [2] is -3.5. For the same compound, the “difference in activity during first hour” value in assay [3] was determined as 4.34. The “difference in habituation” value in assay [4] was -1.56. In addition, the difference in assay [5] is 5.63.

The compound `CC[C@H]1OC(=O)[C@H](C)[C@@H](O[C@H]2C[C@@](C)(OC)[C@@H](O)[C@H](C)O2)[C@H](C)[C@@H](O[C@@H]2O[C@H](C)C[C@H](N(C)C)[C@H]2O)[C@](C)(O)C[C@@H](C)CN(C)[C@H](C)[C@@H](O)[C@]1(C)O` [Azithromycin] came in with a difference in excitability in assay [1] of 19.6. In assay [2], the “difference in startle response” value amounted to 2.02. The “difference in activity during first hour” value in assay [3] is -4.37. The “difference in habituation” value in assay [4] was -3.98. The difference in assay [5] is -0.0441.

In assay [1], `CC(C)(C#N)c1cc(Cn2cncn2)cc(C(C)(C)C#N)c1` [Anastrozole] had a difference in excitability of 1.93. Also, the “difference in startle response” value in assay [2] is -2.98. Moreover, the “difference in activity during first hour” value in assay [3] was -4.84. Moreover, the “difference in habituation” value in assay [4] was -5.36. The difference in assay [5] was 7.09.

For `C#C[C@]1(O)CC[C@H]2[C@@H]3CCC4=CC(=O)CC[C@@H]4[C@H]3CC[C@@]21C` [Norethindrone], in assay [1], the difference in excitability was determined as 4.84. In assay [2], the “difference in startle response” value was -3.95. Further, in assay [3], the “difference in activity during first hour” value is -0.842. Further, in assay [4], the “difference in habituation” value was determined as 2.6. Moreover, the difference in assay [5] was found to be 11.2.

`CCN(CC)C(=O)C1(c2ccccc2)CC1CN` (stereo not given) [Milnacipran (hydrochloride)] gave a difference in excitability in assay [1] of 16. In addition, the “difference in startle response” value in assay [2] was -4.41. Besides, the “difference in activity during first hour” value in assay [3] was -15.2. In addition, the “difference in habituation” value in assay [4] worked out at 1.78. Further, the difference in assay [5] was -3.7.

In assay [1], `CC1(C)CCC(CN2CCN(c3ccc(C(=O)NS(=O)(=O)c4ccc(NCC5CCOCC5)c([N+](=O)[O-])c4)c(Oc4cnc5[nH]ccc5c4)c3)CC2)=C(c2ccc(Cl)cc2)C1` gave a difference in excitability of 0.697. Also, the “difference in startle response” value in assay [2] is -11.3. Moreover, the “difference in activity during first hour” value in assay [3] was found to be 10.4. Also, the “difference in habituation” value in assay [4] amounted to 2.22. Besides, in assay [5], the difference amounted to 3.34.

Consider `C[C@@H]1O[C@@H]1P(=O)(O)O` [Fosfomycin Trometamol], for which the difference in excitability in assay [1] was 3.54. The “difference in startle response” value in assay [2] is -4.33. In addition, the “difference in activity during first hour” value in assay [3] was -4.99. In assay [4], the “difference in habituation” value was -4.72. Moreover, the difference in assay [5] is -4.51.

In turn, `Cc1ccccc1C(=O)Nc1ccc(C(=O)N2CCCC(O)c3cc(Cl)ccc32)c(C)c1` (stereo not given) [Tolvaptan] registered a difference in excitability in assay [1] of 11. Besides, the “difference in startle response” value in assay [2] was 1.76. Also, the “difference in activity during first hour” value in assay [3] stood at 15.8. In addition, the “difference in habituation” value in assay [4] was -0.912. Besides, the difference in assay [5] worked out at 5.47.

`CCC1=C(C)CN(C(=O)NCCc2ccc(S(=O)(=O)NC(=O)N[C@H]3CC[C@H](C)CC3)cc2)C1=O` [Glimepiride] gave a difference in excitability in assay [1] of -3.07. Also, the “difference in startle response” value in assay [2] was found to be 2.59. Moreover, the “difference in activity during first hour” value in assay [3] is 2.62. Further, the “difference in habituation” value in assay [4] amounted to 3.43. Also, in assay [5], the difference was -2.24.

For the compound `Nc1nc(N)c2nc(-c3ccccc3)c(N)nc2n1` [Triamterene], in assay [1], the difference in excitability is -0.938. For the same compound, the “difference in startle response” value in assay [2] was found to be 5.79. Moreover, the “difference in activity during first hour” value in assay [3] amounted to 11.3. Moreover, the “difference in habituation” value in assay [4] was -2.13. Further, the difference in assay [5] is 6.72.

In assay [1], `Nc1ccc(S(N)(=O)=O)cc1` [Sulfanilamide] had a difference in excitability of 11.8. Also, in assay [2], the “difference in startle response” value is -3.25. Besides, in assay [3], the “difference in activity during first hour” value amounted to 6.97. For the same compound, the “difference in habituation” value in assay [4] was -1.65. The difference in assay [5] was found to be 3.13.

In turn, `CC(C)Nc1cccnc1N1CCN(C(=O)c2cc3cc(NS(C)(=O)=O)ccc3[nH]2)CC1` [Delavirdine (mesylate)] had a difference in excitability in assay [1] of -2.46. For the same compound, in assay [2], the “difference in startle response” value is -1.52. Moreover, in assay [3], the “difference in activity during first hour” value was -9.21. The “difference in habituation” value in assay [4] came to 7.6. Also, the difference in assay [5] was -2.16.

Consider `CCN1C(=O)NC(c2ccccc2)C1=O` (stereo not given) [Ethotoin], for which, in assay [1], the difference in excitability is -4.35. In assay [2], the “difference in startle response” value is 11.7. Further, the “difference in activity during first hour” value in assay [3] was -2.99. The “difference in habituation” value in assay [4] was 0.909. Also, the difference in assay [5] was -3.6.
